# Six1-Eya2 inh: qHTS Assay for Inhibitors of the Six1/Eya2 Interaction. Homeobox protein SIX1 (Homo sapiens) + Protein phosphatase EYA2 (Homo sapiens), …. AlphaScreen GST-Six1/His-Eya2 binding, biochemical; active compounds read low. activity change, % (concentration not given with the values). 360,000 compounds, 0.56% hits. AID 651725, 2012
#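 Homogeneous AlphaScreen proximity assay pairing GST-Six1 with His-tagged Eya2 (added as 5X mix: 250 nM and 500 nM) in 50 mM Tris pH 8.0, 300 mM NaCl, 1 mM TCEP. Glutathione donor and nickel acceptor beads; 1 h, 37 °C, dark.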
# KDM4E inh: qHTS Assay for Inhibitors of Human Jumonji Domain Containing 2E (JMJD2E) | Lysine-specific demethylase 4E (Homo sapiens), B2RXH2 | JMJD2E catalytic domain, FDH-coupled NADH fluorescence (FDH is formaldehyde dehydrogenase) | Potency, µM (series often up to 57.1 µM), for inactives: top-dose activity change, negative = inhibition, most hits filed as inhibitors | 230,000 compounds, 1.6% hits | AID 2147, 2009; active means well fitted inhibition curve with a large enough effect, not every such curve was filed as active; inconclusive means small, poorly fitted or top-dose-only effect, or another doubt; inactive means no such curve, though single readings can be large or run the other way;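 further: potency means the concentration at half of the fitted maximal effect; 0% = wells with enzyme and -100% = buffer wells without enzyme; nearly all actives have a fitted effect of over 50% in size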
# KCNH2 3.1 inh: qHTS for Inhibitors of KCHN2 3.1: Mutant qHTS | Potassium voltage-gated channel subfamily H member 2, brain isoform KCNH2 3.1 (human) | U2OS KCNH2 3.1, thallium flux FluxOr; active compounds read low | activity change, % (tested at about 1.8 µM) | 340,000 compounds, 0.95% hits;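 active means maximum activity change below -70%; inconclusive means maximum activity change from -70% to -50%; inactive means maximum activity change above -50%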;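 further: thallium influx rate constant from kinetic fluorescence after stimulation buffer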
#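 Channel expression came from 3.1 mutant virus (1.77 x 10^8 /mL) applied to suspended U2OS cells for 4 h. Flux was tracked with FluxOr dye plus Red40 quencher, and kinetic rate constants normalized to controls.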
# CtBP-E1A inh: qHTS Assay for Inhibitors of the CtBP/E1A Interaction; CtBP / adenovirus E1A interaction (AlphaScreen); AlphaScreen GST-E1A/His-CtBP binding, 1536-well; active compounds read low; activity change, % (no concentration beside the values); 340,000 compounds, 0.49% hits; AID 651724, 2012
#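 AlphaScreen with 125 nM GST-E1A and 125 nM His-CtBP (5X stocks) in Tris pH 8.0, 300 mM NaCl, BSA, Tween 20, TCEP. Compounds preincubated 2 h at 37 deg C, then glutathione donor/nickel acceptor beads added for 1 h at 37 deg C in dark.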
# hERG WT inh: qHTS for Inhibitors of KCHN2 3.1: Wildtype qHTS | activity change, % at 1.84 µM | U2OS, BacMam KCNH2, thallium flux FluxOr; active compounds read low | Voltage-gated inwardly rectifying potassium channel KCNH2 (Homo sapiens), Q12809 | 340,000 compounds, 0.37% hits;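 active means maximum activity change below -70%; inconclusive means maximum activity change between -70% and -50%; inactive means maximum activity change above -50%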
#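 U2OS cells transduced with wild-type KCNH2 virus are loaded with FluxOr dye for 45 min, and thallium flux is measured in kinetic reads before and after stimulation buffer. Rate constants are normalized to DMSO controls.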
# * marks the source's active call; other numbers are inactive results; u = inconclusive; x = no result given; [ ] = dose if it differs, or a comment. In the library only some 2% were active in any assay of this set; here they are far more common. Unless noted, no stated cut-off is given here; in the data, active means activity change below about -65%; inconclusive means mostly about -30% to -63%; inactive means weaker than that. Unless noted, on the % scale 0 is the no-effect control and ±100 the full control effect.
SMILES,Six1-Eya2 inh,KDM4E inh,KCNH2 3.1 inh,CtBP-E1A inh,hERG WT inh
COc1ccc(-c2ocnc2C(=O)Nc2ccc(N3CCOCC3)cc2N2CCOCC2)cc1OC,-11,x,-13,0,-5
COc1ccc2c(c1)CC/C(=C\C=C\c1ccccc1OC)C2=O,-12,2%,-2,-5,1
O=C(c1cc(Br)c(Br)s1)N1CCOCC1,10,x,7,10,-201*
COc1cc2[nH]c(=S)nc(NCc3ccc(C)cc3)c2cc1OC,-74*,x,-15,x,4
Cn1c(CN2CCOCC2)nc2cc(NC(=O)COc3ccc([N+](=O)[O-])cc3)ccc21,6,-2%,-3,-2,2
Cc1nc2ccccc2c(=O)n1/N=C/c1cc(Br)ccc1O,u,x,-3,-65*,-8
O=C(COc1ccc(Cl)cc1)N1CCN(c2ccc([N+](=O)[O-])c(N3CCOCC3)c2)CC1,-22,-5%,-81*,-15,14
COCc1cc(C)nc2sc(C(=O)Nc3ccccc3C)c(N)c12,23,x,-4,17,-9
O=[N+]([O-])c1cccc(COc2cccc(CO)c2)c1,7,x,15,8,0
CCOC(=O)C1(C)/C(=N/Nc2ccccc2)C(=O)C(=O)N1c1ccccc1 (stereo not given),-20,-4%,10,-20,6
Oc1ccc(NCc2cccc(OCc3ccccc3)c2)cc1,-20,4.5µM*,5,x,-12
O=C(Nc1ccccc1NC(=O)c1ccco1)c1ccco1,1,2%,x,3,-1
COC(=O)C1=C(C(=O)OC)[C@@H]2N(C)c3ccc(OC)cc3[C@@]23C[C@@H](C(=O)OC)N=C3N1,1,8%[11.4 µM],12,-1,9
COC(=O)c1ccc(OCC(O)CN2CCN(C(=O)c3ccco3)CC2)c(OC)c1 (stereo not given),-3,x,-85*,1,2
C[N+]12CCCCC1C(COC(=O)c1ccc3c(c1)OCO3)CCC2 (stereo not given),3,22µM*,-3,1,0
CCOC(=O)c1ccc(NC(=O)CSc2nnc(-c3cccs3)n2C)cc1,2,u,6,6,4
NC(Cc1ccccc1)c1csc(Nc2ccc(C(=O)NCCCO)cn2)n1 (stereo not given),-66*,x,x,-82*,x
CCn1cc(Cl)c(C(=O)Nc2ccc3c(c2)OCCO3)n1,6,-2%,13,7,-2
CSc1nccc(Nc2ccccc2)c1C#N,18,8%,9,-1,-4
Cc1ccn(Cc2n[nH]c(=S)n2Cc2ccccc2)n1,12,6%,-5,2,1
CCOCCCN(C)C1CCN(C(=O)c2oc3ccccc3c2NC(=O)Cc2ccc(F)cc2)CC1,-1,x,-83*,-7,-107*
CC(C)CC(N)c1csc(Nc2ccc(S(C)(=O)=O)cc2)n1 (stereo not given),10,x,x,0,x
Cc1ccc(C(=O)CSc2nc(-c3ccccc3)cc(=O)[nH]2)cc1,1,-7%,0,5,-91*
CNC(=S)NC1CC2CCCC(C1)N2Cc1ccc(C)cc1 (stereo not given),7,8%,-83*,x,x
Cc1cc(C)nc(NC(=O)CSc2nc3ccccc3s2)n1,1,4%,2,-3,-3
SMILES,Six1-Eya2 inh,KDM4E inh,KCNH2 3.1 inh,CtBP-E1A inh,hERG WT inh
O=C(COc1ccccc1[N+](=O)[O-])Nc1ccc(NC(=O)c2cc3ccccc3o2)cc1,-11,-2%,-119*,7,-4
CC1=C(C(=O)Nc2ccccc2C)C2(CCCCC2)C(C(N)=O)C(=S)N1 (stereo not given),6,0%,-26,2,-1
O=C(C[n+]1ccccc1)N/N=C/c1cc(Br)ccc1F,-12,x,-18,11,-2
O=C(NNc1c2ccccc2nc2ccccc12)c1ccccc1Cl,-25,x,-10,-14,6
COc1cc(/C=N/Nc2cccc(C)c2)cc(Br)c1O,3,1%,8,1,1
O=S(=O)(c1ccccc1)N1CCN(c2nc(-c3cccs3)nc3ccccc23)CC1,x,5%,x,x,x
CC(Sc1nnc(NC2CCCCC2)s1)C(=O)Nc1ccc2c(c1)C(=O)c1ccccc1C2=O (stereo not given),-75*,-8%,-7,0,-2
COc1ccc2cc(C(C)=O)c(=O)oc2c1,11,3%,12,9,-26
Cc1ccnc(NC(=O)Cc2ccc([N+](=O)[O-])cc2)c1,-4,-5%,-12,8,-1
CCOC(=O)CSc1n[nH]c(=S)s1,10,10µM*,-5,2,9
CN(C)c1ccc(/C=C2\SC(=S)N(Nc3ncc(C(F)(F)F)cc3Cl)C2=O)cc1,-3,0%,-73*,-11,-133*
CCOc1ccc(C(=O)N2CCC3(CC2)NCCc2[nH]cnc23)cc1,-1,x,-89*,0,-14
CN(C)c1ccc(N=Nc2ccccc2C(=O)OCC(=O)N(C)c2ccccc2)cc1,-67*,-2%,-5,-66*,-6
CCc1ccc2nc(N(CCCN(C)C)C(=O)c3ccc(S(=O)(=O)N(C)C4CCCCC4)cc3)sc2c1,-14,x,-72*,-21,-45
CC(=O)N1c2ccc(S(=O)(=O)NCCC(=O)NCc3ccc(F)cc3)cc2CC1C (stereo not given),1,x,4,-2,-10
CC(=O)NC(c1ccc(C(C)C)cc1)c1ccc2cccnc2c1O (stereo not given),u,x,-7,u,-4
COc1ccc(C(=O)Nc2nc3ccccc3[nH]2)cc1OC,-10,1%,-7,-6,-5
O=C(Oc1ccc2c(c1)OCO2)c1ccc(Br)c(S(=O)(=O)N2CCOCC2)c1,-3,6%,-1,3,3
Nc1ccc2c(c1)[nH]c(=O)c1ccccc12,-9,x,-196*,15,-12
CCCCn1c(N)c(N(CC(C)C)C(=O)C2CCN(c3ncnc4sc(C)c(C)c34)CC2)c(=O)[nH]c1=O,-4,x,2,13,-1
Cc1noc(C)c1C(=O)Nc1ccc(N(C)C)cc1,-6,x,1,-23,1
COc1c(O)c(O)c2oc(-c3ccccc3)cc(=O)c2c1OC,-15,32µM*,-3,-13,-2
CNc1cccc2c1C(=O)c1ccccc1C2=O,-87*,-8%,16,-3,4
O=C(Nc1ccc(F)cc1)C(=O)C1C(=O)Nc2ccccc21 (stereo not given),3,-6%,25,10,1
